Pf growth 96h: inhibits malaria parasite growth, 96 h; P. falciparum luciferase reporter growth, 96 h; Potency, µM (titrated, usually from 28.7 µM), for the others: at the top dose activity change, negative = inhibition, actives largely listed as inhibitors; 320,000 tested, 6.9% active; note: potency is the fitted concentration of half-maximal effect; % is set by controls: 0 for no effect and ±100 for the full control effect
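Parasite growth measured via integrated firefly luciferase reporter in P. falciparum. Infected erythrocytes at 2% hematocrit, 0.05% parasitemia final were treated 96 hours at 37 C under 5% CO2, and luminescence was read.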
Sm TGR inh: inhibitors of Schistosoma mansoni thioredoxin glutathione reductase; Q962Y6; 360,000 tested, 3% active; purified TGR, DTNB reduction, TNB absorbance 405 nm; AID 485364; Potency, µM (top dose mostly 114 µM), for inactives: at the highest dose activity change, negative = inhibition, usual class: inhibitors; note: potency is the fitted concentration of half-maximal effect; % is set by controls: 0 for no effect and ±100 for the full control effect; nearly all actives have a fitted effect of over 60% in size
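First, TGR (20 nM dispensed) and NADPH were mixed with compound. Second, a 15 min room-temperature incubation followed. Third, further NADPH and then DTNB were added to start the reaction. Finally, TNB absorbance was monitored kinetically.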
HCV inh: HCV inhibition; 340,000 tested, 3.4% active; AID 651820; Potency, µM (titrated, usually from 41.8 µM), without a hit: at the highest dose activity change, negative = inhibition, actives largely listed as inhibitors; Huh7.5.1 HCVcc-Cre infection, luciferase reporter, 44 h; note: potency is the fitted concentration of half-maximal effect; % is set by controls: 0 for no effect and ±100 for the full control effect
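Whole-lifecycle infectious HCVcc-Cre system; cells 1,000/well, compound then virus (~0.5 moi) added 4 h after plating, 44 h culture. Luciferase read 15 sec following 15 min substrate incubation, room temp.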
HCMV inh: inhibitors of human cytomegalovirus | AID 1259415 | HFF cells, HCMV-luciferase reporter, 72 h; stronger effect = lower value | activity change, negative = inhibition, % at 57.5 µM | 410,000 tested, 4.5% active; in the data active = activity change below about -60%; inconclusive = no clear call, values can overlap the other calls; inactive = above about -39%; note: % is set by controls: 0 for no effect and ±100 for the full control effect
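After 16 h attachment at 37C, HFF cells received test compound and HCMV-luciferase (1 PFU/cell); reporter luminescence read 72 h later, data normalized against buffer-only and known inhibitor Salinomycin.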
Pf growth 48h: P. falciparum growth inhibition at 48 hours (one generation) | P. falciparum luciferase growth in erythrocytes, 48 h | Potency, µM (highest dose often 28.7 µM), for the others: at the top dose activity change, negative = inhibition, usual class: inhibitors | 310,000 tested, 5.9% active | AID 504832; note: potency is the fitted concentration of half-maximal effect; % is set by controls: 0 for no effect and ±100 for the full control effect
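Here the parasites carry a stable luciferase gene and grow inside erythrocytes in Albumax-based RPMI medium with compound for one erythrocytic cycle. Activity is scored as loss of luminescent signal.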
SARS PLpro yeast: inhibitors of SARS-CoV papain-like protease in yeast; AID 485353; Potency, µM (series often up to 32.9 µM), for inactives: at the highest dose activity, positive = growth rescue, hits mostly activators; 330,000 tested, 0.19% active; S. cerevisiae expressing SARS-CoV PLpro, growth rescue; calls by dose curve; note: potency is the fitted concentration of half-maximal effect; 0% is about no effect; nearly all actives have a fitted effect of over 55% in size
* hit, by the source's call; ? = inconclusive; · = no result shown; [ ] = remark or other dose. Only some compounds are listed: those with a hit (about 15% of all), similar ones and a draw of the others. Unless noted, calls come from the whole dose curve; as a rule, active = well fitted curve in the direction sought with a large enough effect; inconclusive = small, poorly fitted or top-dose-only effect, or another doubt; inactive = no such curve, though single readings can be large; an effect the other way counts as inactive or inconclusive.

SMILES	Pf growth 96h	Sm TGR inh	HCV inh	HCMV inh	Pf growth 48h	SARS PLpro yeast
O=C(NC1CCCCC1)c1c(O)nc2sccn2c1=O	10.4µM*	5.6%	21.6%	-17.7	10.4µM*	-21.3%
COc1ccc(-c2coc3c(C(=O)NCc4cccc(Cl)c4)cccc23)c(C)c1	·	·	·	-62.1*	·	·
Cc1cc(C(=O)NNC(=O)NC(C)C)no1	30.9%	0.5%	8.0%	17.3	10.2%	1.2%
Cc1[nH]c2ccccc2c1C(=O)COC(=O)c1c(-c2c(F)cccc2Cl)noc1C	?	-10.8%	?	-71.0*	?	-73.1%
CC1CCCCC1NC(=O)C1CCN(c2c3c(nc4ncnn24)CCC3)CC1 (stereo unspecified)	-7.8%	-1.5%	?	0.0	9.28µM*	?
C#CCOCCOCCOCCNc1nc(N2CCN(C(=O)[C@H](C)n3cc(CCC(=O)O)nn3)CC2)nc(N2CCN(C(=O)[C@H](CCCCN)n3cc(CCCC)nn3)CC2)n1	·	·	4.0%	2.5	·	·
Cc1ccc(CCNC(=O)c2sc3nc4n(c(=O)c3c2C)CCCC4)cc1	·	-4.6%	·	-9.2	·	·
COc1ccccc1-c1c(C)nn2c(N3CCC(C(N)=O)CC3)cc(C)nc12	?	-29.3%	2.2%	9.6	-26.7%	-2.9%
Cc1cccc(C)c1-n1nnnc1C(c1cccc2ccccc12)N1CCN(C/C=C/c2ccccc2)CC1 (stereo unspecified)	·	·	·	-6.6	·	·
CC(C)n1c(=O)c2oc3ccccc3c2n(CC(=O)Nc2ccccc2Cl)c1=O	·	1.6%	·	6.4	·	·
CC1CCC2(CC1)NC(=O)N(NC(=O)C1CCN(C(=O)c3ccc(Cl)cc3)CC1)C2=O (stereo unspecified)	-10.7%	-10.8%	-7.2%	-26.7	-5.1%	2.7%
COc1ccc(CCNC(=O)/C=C\c2ccccc2)cc1OC	63.4%	7.4%	-5.2%	?	?	14.4%
COc1ccc(N(CC(=O)NC2CC3CCC2C3)S(=O)(=O)c2ccc(C)cc2)cc1Cl (stereo unspecified)	·	·	·	-31.1	·	·
Cc1ccccc1NC(=O)c1nnn(-c2ccc3c(c2)OCCO3)c1N	?	-19.1%	10µM*	36.4	84.9%	-7.5%
CN(CC(=O)Nc1cccc(Cl)c1)C1=NS(=O)(=O)c2ccccc21	·	·	-3.3%	-0.7	·	?
COC(=O)c1ccc(C2c3[nH]c4ccccc4c3C[C@H]3C(=O)N(C)CC(=O)N23)cc1 (stereo partly specified)	?	1.8%	7.3%	34.2	?	3.2%
COc1ccc(CCC(=O)Nc2c(-c3ccc(N(C)C)cc3)[nH][nH]c2=O)cc1	·	·	·	-68.0*	·	·
CCN(C[C@H]1N[C@@](CC)(C(=O)OC)[C@H]2C(=O)N(C)C(=O)[C@@H]12)C(=O)Nc1ccc(C)cc1	·	·	3.16µM*	-4.2	·	-2.7%
C[C@H]1CCC/C=C/C2C[C@H](O)CC2[C@H](O)/C=C/C(=O)O1 (stereo partly specified)	2.08µM*	-14.6%	?	·	2.94µM*	13.4%
COC(=O)c1oc(-c2ccc(Cl)cc2)nc1C	20.9%	·	-1.8%	?	24.9%	-2.3%
O=C(CN(Cc1ccccc1)C(=O)CCl)c1cccc(Br)c1	?	8.91µM*	?	-98.7*	?	-4.2%
COc1ccc(C(O)c2ncc(-c3cccc4ccccc34)[nH]2)cc1F (stereo unspecified)	·	·	·	3.8	·	·
O=C(Nc1cccc(Cl)c1)Nc1nccs1	?	-16.7%	2.6%	-7.9	43.5%	-6.1%
Cc1ccc(-c2nnc3c(C(F)(F)F)nc4ccccc4n23)cc1	?	-3.5%	-3.0%	-23.7	?	0.8%
Cc1cc(NC(=O)Nc2cccc([N+](=O)[O-])c2)no1	38.7%	3.2%	-15.5%	?	10.5%[5.75 µM]	-0.7%
Cc1cc(C)c(NC(=O)c2cc3c(=O)n4ccccc4nc3n2C)c(C)c1	·	3.1%	·	-79.3*	·	·

Screening results from PubChem BioAssay.
